Potency and max activation data for 8 compounds are collected here from PubChem BioAssay (Tox21).

Experiment [1] in a line: Caspase-3/7 induction in HepG2 cells by small molecules, qHTS assay (AID 1346978). Also: nearly all actives have a fitted effect of over 15% in size. Also: potency is read from the fitted curve at half-maximal effect. The essentials: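 Caspase-3/7 induction was measured by Caspase-Glo 3/7 luminescence (30 min, room temperature) after a 17 hr compound exposure of wild-type HepG2 cells seeded at 2,000 per well and pre-incubated 5 hr.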
Experiment [2] in a line: Caspase-3/7 induction in CHO-K1 cells by small molecules, qHTS cell viability counter screen (AID 1346979). Also: potency is read from the fitted curve at half-maximal effect; nearly all actives have a fitted effect of over 35% in size. The procedure, abridged: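 To flag cytotoxic compounds, treated CHO-K1 wild-type cells were given CellTiter-Fluor at 16hr and read fluorescently after 1hr at 37C; the caspase-3/7 luminescence was measured in these same wells.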
Experiment [3] in a line: Caspase-3/7 induction in CHO-K1 cells by small molecules, qHTS assay (AID 1346980). Also: % is scaled to controls: 0 for no effect and ±100 for the full control effect; nearly all actives have a fitted effect of over 15% in size. The essentials:
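Luminescent Caspase-Glo 3/7 read (30min, room temperature) quantified apoptosis induction. Cells were wild-type CHO-K1, treated with compound for 17hr at 37 C and 5% CO2.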

Experiment [4] deals with Nuclear receptor subfamily 1 group I member 2 (Homo sapiens) (UniProt O75469). Nature of the experiment: Human pregnane X receptor (PXR) small molecule agonists, qHTS assay (AID 1346982). Also: nearly all actives have a fitted effect of over 35% in size. Also: potency is read from the fitted curve at half-maximal effect. As to activation: % is scaled to controls: 0 for no effect and ±100 for the full control effect. The procedure, abridged: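 Agonist mode: luminescence from ONE-Glo after 24 h compound exposure at 37C in HepG2 cells carrying hPXR-responsive CYP3A4 luciferase, plated in charcoal-stripped serum medium 5 h beforehand.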
Nuclear receptor subfamily 1 group I member 2 (Homo sapiens), sequence (O75469 whole entry, looked up): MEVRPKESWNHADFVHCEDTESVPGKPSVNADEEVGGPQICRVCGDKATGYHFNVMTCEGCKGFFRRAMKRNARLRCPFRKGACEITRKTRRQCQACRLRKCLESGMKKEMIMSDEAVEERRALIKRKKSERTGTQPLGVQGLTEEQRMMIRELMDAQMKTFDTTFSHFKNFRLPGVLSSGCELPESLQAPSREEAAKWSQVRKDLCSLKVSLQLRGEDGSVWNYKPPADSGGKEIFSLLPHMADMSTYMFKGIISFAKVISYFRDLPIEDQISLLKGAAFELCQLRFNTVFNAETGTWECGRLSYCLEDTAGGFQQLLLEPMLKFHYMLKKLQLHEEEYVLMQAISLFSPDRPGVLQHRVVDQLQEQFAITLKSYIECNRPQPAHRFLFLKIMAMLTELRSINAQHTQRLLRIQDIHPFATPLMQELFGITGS

The target of experiment [5] is Acetylcholinesterase (Homo sapiens) (UniProt P22303). Nature of the experiment: Acetylcholinesterase (AChE) small molecule antagonists: colormetric cell-based qHTS assay (AID 1347395; calls by dose curve; also: % is scaled to controls: 0 for no effect and ±100 for the full control effect; nearly all actives have a fitted effect of over 30% in size). The essentials:
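Neuroblastoma line SH-SY5Y supplied the enzyme; cells were preincubated with compound for 30 min at 37 C and 5% CO2. Acetylthiocholine with DTNB was then added for 90 min at 37 C, and thiocholine was measured by colour.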

For experiment [6] the target is unchanged. Nature of the experiment: Acetylcholinesterase (AChE) small molecule antagonists: enzyme-based qHTS assay (AID 1347397; calls by dose curve; also: % is scaled to controls: 0 for no effect and ±100 for the full control effect; nearly all actives have a fitted effect of over 55% in size). The note with it: Potency: AChE enzyme activity inhibition. The procedure, abridged:
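Colorimetric DTNB readout of acetylthiocholine hydrolysis, 10 min at room temperature, after 30 min room-temperature exposure of 50 mU/mL recombinant human enzyme to compound; DMSO vehicle control.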

Experiment [7] has the same target. The experiment can be described thus: Acetylcholinesterase (AChE) small molecule antagonists: fluorescence cell-based qHTS assay (AID 1347398; calls by dose curve; also: nearly all actives have a fitted effect of over 50% in size; also: potency is read from the fitted curve at half-maximal effect). The note with it: Potency: AChE activity. The procedure, abridged:
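Cellular AChE activity read as thiocholine from acetylthiocholine hydrolysis, detected by Thiolite Green fluorescence at 490/520 nm after 40 min at room temperature. Compounds were pre-incubated 30 min at 37 C on adherent SH-SY5Y cells.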

Experiment [8] shares this target. The experiment can be described thus: Acetylcholinesterase (AChE) small molecule antagonists: enzyme-based qHTS assay with human liver microsomes (AID 1347399; calls by dose curve; also: % is scaled to controls: 0 for no effect and ±100 for the full control effect; nearly all actives have a fitted effect of over 60% in size). As to conditions: Potency: qHTS inhibition. The essentials:
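Recombinant human AChE (50 mU/mL in the enzyme mix) and human liver microsomes (0.25 mg/mL final) were preincubated with compound and NADPH (0.25 mg/mL final) for 30 min at 37 C. Acetylthiocholine/DTNB was then added; thiocholine was read colorimetrically after 10 min at room temperature.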

Experiment [9] concerns the target Cytochrome P450 2D6 (Homo sapiens) (UniProt P10635). Nature of the experiment: Cytochrome P450 Family 2 Subfamily D Member 6 (CYP2D6) small molecule antagonists: luciferase reporter qHTS assay (AID 1671196). Also: nearly all actives have a fitted effect of over 50% in size. Also: potency is read from the fitted curve at half-maximal effect. The procedure, abridged: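 CYP2D6 activity was followed as luminescence from its luciferin product after a 1 h NADPH-driven reaction at room temperature. Enzyme-substrate mix and compound were pre-incubated for 10 min, and the signal was read 20 min after adding detection reagent.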

Experiment [10] has as its target Cytochrome P450 2C19 (Homo sapiens) (UniProt P33261). The experiment can be described thus: Cytochrome P450 Family 2 Subfamily C Member 19 (CYP2C19) small molecule antagonists: luciferase reporter qHTS assay (AID 1671197). Also: nearly all actives have a fitted effect of over 65% in size. Also: potency is read from the fitted curve at half-maximal effect. The procedure, abridged: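 P450-Glo CYP2C19 screening system; proluciferin substrate; DMSO compound stocks; 10 min RT preincubation; NADPH regeneration, 1 h at 37C; luciferin detection reagent, 20 min RT; luminescence as RLU.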

In experiment [11] the target is Cytochrome P450 2C9 (Homo sapiens) (UniProt P11712). Nature of the experiment: Cytochrome P450 Family 2 Subfamily C Member 9 (CYP2C9) small molecule antagonists: luciferase reporter qHTS assay (AID 1671198). Also: nearly all actives have a fitted effect of over 50% in size. Also: potency is read from the fitted curve at half-maximal effect. The essentials: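 Enzyme-substrate mix preincubated with compound 10 min at room temperature; reaction started with NADPH regeneration solution, 1 h 37C. Luminescent luciferin product read after 20 min detection reagent.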
Cytochrome P450 2C9 (Homo sapiens), sequence (P11712 whole entry, looked up): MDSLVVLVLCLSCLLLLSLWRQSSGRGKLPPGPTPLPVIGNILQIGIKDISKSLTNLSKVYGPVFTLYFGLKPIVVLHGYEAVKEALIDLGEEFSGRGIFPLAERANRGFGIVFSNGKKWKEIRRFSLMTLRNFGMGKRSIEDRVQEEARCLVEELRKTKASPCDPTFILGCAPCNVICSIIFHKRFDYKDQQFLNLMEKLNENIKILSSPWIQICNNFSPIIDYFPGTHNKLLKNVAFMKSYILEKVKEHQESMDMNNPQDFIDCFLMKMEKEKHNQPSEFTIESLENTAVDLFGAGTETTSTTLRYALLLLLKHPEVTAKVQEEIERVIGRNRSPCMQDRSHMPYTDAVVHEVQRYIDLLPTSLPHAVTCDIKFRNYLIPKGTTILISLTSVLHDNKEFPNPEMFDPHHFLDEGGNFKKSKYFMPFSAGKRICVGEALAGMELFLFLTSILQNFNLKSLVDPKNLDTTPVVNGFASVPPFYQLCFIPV

Experiment [12] concerns the target Voltage-gated inwardly rectifying potassium channel KCNH2 (Homo sapiens) (UniProt Q12809). Nature of the experiment: Human Ether-a-go-go-Related Gene (hERG) channel small molecule antagonists: fluorescence cell-based qHTS assay (AID 1671200). Also: nearly all actives have a fitted effect of over 50% in size. Also: potency is read from the fitted curve at half-maximal effect. The procedure, abridged:
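Measured: Tl+ flux via fluorescence (480/540 nm) in hERG-expressing U2OS cells after 1 h dye loading at room temperature.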

Experiment [13] has as its target Cytochrome P450 3A4 (Homo sapiens) (UniProt P08684). Nature of the experiment: Cytochrome P450 Family 3 Subfamily A Member 4 (CYP3A4) small molecule antagonists: luciferase reporter qHTS assay (AID 1671201). Also: nearly all actives have a fitted effect of over 50% in size. Also: potency is read from the fitted curve at half-maximal effect. The procedure, abridged:
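Setup: enzyme-substrate mix, compound pin transfer, 10 min RT. Reaction: NADPH regeneration solution, 1 h RT. Readout: detection reagent stops turnover, luminescence measured after 20 min, expressed in relative luminescence units.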

For experiment [14], the target named is Cytochrome P450 1A2 (Homo sapiens) (UniProt P05177). The experiment can be described thus: Cytochrome P450 Family 1 Subfamily A Member 2 (CYP1A2) small molecule antagonists: luciferase reporter qHTS assay (AID 1671199). Also: nearly all actives have a fitted effect of over 50% in size. Also: potency is read from the fitted curve at half-maximal effect. The procedure, abridged:
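Luminescence from luciferin formed by CYP1A2 from a proluciferin substrate, read 20 min after detection reagent. Compound was pre-incubated 10 min with enzyme-substrate, and reaction started with NADPH regeneration solution for 1 h at room temperature; furafylline control.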

Experiment [15] is described as follows: Caspase-3/7 induction in HepG2 cells by small molecules, qHTS cell viability counter screen (AID 1346981). Also: series mostly up to about 92 µM; % is scaled to controls: 0 for no effect and ±100 for the full control effect; nearly all actives have a fitted effect of over 30% in size. The essentials:
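CellTiter-Fluor fluorescence measured viability in the same wells used for Caspase-Glo 3/7. HepG2 (wild type) at 2,000 cells/well were pre-incubated 5 hr, dosed, and given reagent at 16 hr, with 1 hr further at 37C.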

For experiment [16], the target named is Nuclear receptor subfamily 1 group I member 2 (Rattus norvegicus) (UniProt Q9R1A7). Nature of the experiment: Rat pregnane X receptor (rPXR) activation by small molecules, qHTS assay (AID 1346983). Also: % is scaled to controls: 0 for no effect and ±100 for the full control effect; nearly all actives have a fitted effect of over 20% in size. As to conditions: rPXR luciferase reporter cells, One-Glo luminescence, 24 h; max activation: active compounds read high. The essentials:
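Luminescent readout (One-Glo luciferase, 30 min room temperature) followed 24 hr compound treatment at 37 C of rPXR cells plated 2,000 per well and preincubated 5hr; qHTS format with compounds delivered in DMSO.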

The target of experiment [17] is Nuclear receptor subfamily 1 group I member 2 (Homo sapiens) (UniProt O75469). The experiment can be described thus: CYP3A4 induction through human pregnane X receptor (PXR) by small molecules, qHTS assay (AID 1346984). Also: % is scaled to controls: 0 for no effect and ±100 for the full control effect; nearly all actives have a fitted effect of over 40% in size. The procedure, abridged: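 Read-out is luminescence after One-Glo addition, following a 3 hr, 37C incubation with Luciferin-IPA CYP3A4 substrate (3uM final). Before that, compounds were on DPX-2 cells (HepG2 co-transfected with PXR element plus CYP3A4-promoter luciferase) for 24 hr at 37C.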

The structures appear in SMILES notation. Unmarked numbers belong to inactive results. Records with an inconclusive call do not appear. Active and inactive are the calls of the source. Unless noted, calls follow the shape of the dose curve; as a rule, active = well fitted curve in the direction sought with a large enough effect in the repeat runs; inconclusive = weak or mixed curves; inactive = no such curve, though single readings can be large; an effect the other way counts as inactive or inconclusive.

Cytochrome P450 2C19 (Homo sapiens), sequence (P33261 whole entry, looked up): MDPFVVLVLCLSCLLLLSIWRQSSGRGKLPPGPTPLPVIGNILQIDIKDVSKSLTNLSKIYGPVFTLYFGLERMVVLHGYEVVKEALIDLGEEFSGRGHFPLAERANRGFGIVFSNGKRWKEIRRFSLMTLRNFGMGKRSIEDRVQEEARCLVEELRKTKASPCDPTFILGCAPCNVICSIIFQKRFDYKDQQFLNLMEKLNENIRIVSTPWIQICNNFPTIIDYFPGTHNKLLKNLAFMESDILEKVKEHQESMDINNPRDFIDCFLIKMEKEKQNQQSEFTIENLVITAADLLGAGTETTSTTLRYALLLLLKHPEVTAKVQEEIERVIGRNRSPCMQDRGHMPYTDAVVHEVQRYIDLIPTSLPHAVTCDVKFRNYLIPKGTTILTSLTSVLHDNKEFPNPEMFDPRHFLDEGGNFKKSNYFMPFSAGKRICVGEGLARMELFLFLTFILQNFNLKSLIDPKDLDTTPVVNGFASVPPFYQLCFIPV
Cytochrome P450 1A2 (Homo sapiens), sequence (P05177 whole entry, looked up): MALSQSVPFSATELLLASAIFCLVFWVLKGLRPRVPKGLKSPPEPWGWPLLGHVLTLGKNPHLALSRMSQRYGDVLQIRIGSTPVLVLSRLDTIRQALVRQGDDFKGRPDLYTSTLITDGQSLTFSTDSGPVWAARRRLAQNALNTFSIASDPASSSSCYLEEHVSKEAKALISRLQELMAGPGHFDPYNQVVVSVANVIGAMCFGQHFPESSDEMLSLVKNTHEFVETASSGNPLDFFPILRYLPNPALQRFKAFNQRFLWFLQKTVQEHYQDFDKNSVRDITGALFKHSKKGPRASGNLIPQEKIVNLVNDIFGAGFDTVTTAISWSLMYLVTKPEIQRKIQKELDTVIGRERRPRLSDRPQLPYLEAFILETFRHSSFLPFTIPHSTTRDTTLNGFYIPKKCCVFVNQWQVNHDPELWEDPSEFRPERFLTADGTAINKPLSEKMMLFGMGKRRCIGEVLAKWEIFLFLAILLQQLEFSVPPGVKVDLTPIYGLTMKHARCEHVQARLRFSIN
Voltage-gated inwardly rectifying potassium channel KCNH2 (Homo sapiens), sequence (Q12809 whole entry, looked up): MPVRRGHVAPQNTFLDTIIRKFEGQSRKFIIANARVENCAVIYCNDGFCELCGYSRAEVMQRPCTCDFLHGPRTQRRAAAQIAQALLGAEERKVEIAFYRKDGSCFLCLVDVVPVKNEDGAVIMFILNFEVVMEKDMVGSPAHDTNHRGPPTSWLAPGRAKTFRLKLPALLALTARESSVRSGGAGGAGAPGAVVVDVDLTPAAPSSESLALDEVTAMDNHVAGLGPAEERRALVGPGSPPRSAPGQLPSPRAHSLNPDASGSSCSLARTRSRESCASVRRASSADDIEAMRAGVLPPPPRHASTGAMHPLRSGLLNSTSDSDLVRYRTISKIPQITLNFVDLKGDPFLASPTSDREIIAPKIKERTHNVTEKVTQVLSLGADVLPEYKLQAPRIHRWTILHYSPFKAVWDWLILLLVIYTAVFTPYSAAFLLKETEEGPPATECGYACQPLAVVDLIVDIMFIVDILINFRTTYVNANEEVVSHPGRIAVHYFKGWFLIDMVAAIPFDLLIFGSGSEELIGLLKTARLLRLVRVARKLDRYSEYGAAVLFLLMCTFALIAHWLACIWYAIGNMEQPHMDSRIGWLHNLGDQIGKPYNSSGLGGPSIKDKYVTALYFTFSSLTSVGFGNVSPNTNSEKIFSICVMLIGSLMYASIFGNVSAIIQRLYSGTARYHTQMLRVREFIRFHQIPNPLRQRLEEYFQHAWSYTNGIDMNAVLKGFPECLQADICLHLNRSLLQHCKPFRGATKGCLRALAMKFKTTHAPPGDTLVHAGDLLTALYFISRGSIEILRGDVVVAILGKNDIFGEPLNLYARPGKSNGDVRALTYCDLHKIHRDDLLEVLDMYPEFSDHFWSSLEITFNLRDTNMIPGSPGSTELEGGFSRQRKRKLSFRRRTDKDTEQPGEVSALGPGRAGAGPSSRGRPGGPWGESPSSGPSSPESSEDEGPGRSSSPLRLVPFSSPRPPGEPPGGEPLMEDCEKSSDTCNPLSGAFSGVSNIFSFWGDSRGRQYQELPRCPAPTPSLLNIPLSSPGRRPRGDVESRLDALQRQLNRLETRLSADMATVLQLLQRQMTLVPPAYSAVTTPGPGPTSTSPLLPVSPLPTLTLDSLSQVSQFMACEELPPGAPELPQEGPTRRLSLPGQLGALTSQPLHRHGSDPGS
Cytochrome P450 2D6 (Homo sapiens), sequence (P10635 whole entry, looked up): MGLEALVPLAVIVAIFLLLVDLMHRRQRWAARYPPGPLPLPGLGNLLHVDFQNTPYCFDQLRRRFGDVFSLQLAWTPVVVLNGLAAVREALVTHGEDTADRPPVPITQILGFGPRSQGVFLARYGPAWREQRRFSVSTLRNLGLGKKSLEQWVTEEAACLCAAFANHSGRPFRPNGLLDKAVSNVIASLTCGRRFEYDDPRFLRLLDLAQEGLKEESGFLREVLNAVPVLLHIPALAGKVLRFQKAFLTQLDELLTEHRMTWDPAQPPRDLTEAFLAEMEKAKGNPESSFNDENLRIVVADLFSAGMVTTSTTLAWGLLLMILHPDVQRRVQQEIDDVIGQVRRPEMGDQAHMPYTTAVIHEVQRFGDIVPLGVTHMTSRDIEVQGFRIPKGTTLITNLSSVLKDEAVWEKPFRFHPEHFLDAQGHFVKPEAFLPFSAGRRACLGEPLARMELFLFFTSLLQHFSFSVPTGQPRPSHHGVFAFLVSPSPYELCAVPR
Cytochrome P450 3A4 (Homo sapiens), sequence (P08684 whole entry, looked up): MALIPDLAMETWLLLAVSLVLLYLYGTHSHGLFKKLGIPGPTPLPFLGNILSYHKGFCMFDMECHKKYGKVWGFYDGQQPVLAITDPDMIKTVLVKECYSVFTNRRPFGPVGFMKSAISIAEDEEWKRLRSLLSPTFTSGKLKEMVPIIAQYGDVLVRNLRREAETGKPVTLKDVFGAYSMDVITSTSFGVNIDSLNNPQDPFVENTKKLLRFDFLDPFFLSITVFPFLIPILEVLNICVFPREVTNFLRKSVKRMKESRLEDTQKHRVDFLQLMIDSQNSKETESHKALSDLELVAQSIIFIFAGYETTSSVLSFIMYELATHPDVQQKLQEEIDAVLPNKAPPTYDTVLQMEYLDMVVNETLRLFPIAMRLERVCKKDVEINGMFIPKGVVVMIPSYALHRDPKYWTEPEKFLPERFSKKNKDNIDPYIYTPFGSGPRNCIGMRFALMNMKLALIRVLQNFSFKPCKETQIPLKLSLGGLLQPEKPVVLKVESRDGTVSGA
Acetylcholinesterase (Homo sapiens), sequence (P22303 whole entry, looked up): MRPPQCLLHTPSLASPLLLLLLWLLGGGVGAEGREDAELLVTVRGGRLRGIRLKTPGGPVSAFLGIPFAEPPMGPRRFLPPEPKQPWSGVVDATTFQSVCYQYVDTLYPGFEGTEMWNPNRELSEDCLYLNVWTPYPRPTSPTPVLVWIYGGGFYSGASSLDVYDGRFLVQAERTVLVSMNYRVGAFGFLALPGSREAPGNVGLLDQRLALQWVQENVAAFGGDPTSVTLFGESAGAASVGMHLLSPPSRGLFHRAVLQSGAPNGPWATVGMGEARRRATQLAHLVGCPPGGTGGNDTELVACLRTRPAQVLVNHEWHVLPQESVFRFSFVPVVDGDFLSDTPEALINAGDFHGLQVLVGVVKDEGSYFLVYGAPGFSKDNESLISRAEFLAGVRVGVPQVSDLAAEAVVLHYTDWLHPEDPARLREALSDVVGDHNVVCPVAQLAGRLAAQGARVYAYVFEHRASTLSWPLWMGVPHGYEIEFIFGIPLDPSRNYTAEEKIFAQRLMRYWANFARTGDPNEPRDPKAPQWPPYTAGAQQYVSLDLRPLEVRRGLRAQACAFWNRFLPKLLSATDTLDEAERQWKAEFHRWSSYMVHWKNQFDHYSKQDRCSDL

Take `FC(F)C(F)(F)OCC(Cn1cncn1)c1ccc(Cl)cc1Cl` (stereo not given): the Potency result in experiment [1], in experiment [3], in experiment [5], in [6], in experiment [7] and in experiment [8] was “inactive” throughout. Further, in experiment [12], the Potency entry was “inactive”. In addition, the Potency was 48.3 µM (active) in experiment [2]; 27.1 µM (active) in experiment [4]; 11.2 µM (active) in [9]; 0.0199 µM (active) in experiment [10]; 1.77 µM (active) in [11]; 0.223 µM (active) in experiment [13].

For the compound `Oc1ccc([C@H]2CNCc3c2ccc(O)c3O)cc1O`, the Potency result in experiment [1], in experiment [4], in [6], in experiment [8], in experiment [14] and in [12] was “inactive” each time. In experiment [13], the Potency result is “inactive”. Moreover, the Potency in experiment [2] is 29.8 µM (active); in experiment [7], 30.9 µM (active); in experiment [9], 34.7 µM (active); in experiment [10], 38.9 µM (active); in [11], 13.8 µM (active).

Regarding `COc1c2c(cc3c1OCO3)CCN(C)C2`, the Potency entry in [1], in [3], in experiment [15], in experiment [4], in experiment [17] and in experiment [5] was “inactive” throughout. Also, the Potency result in experiment [6], in experiment [7], in experiment [8], in [10], in [11] and in [12] was “inactive” in each case. The Potency entry in [13] is “inactive”. The max activation in experiment [16] is -1.49%. The Potency in [9] was 4.36 µM (active).

Regarding `N#Cc1c[nH]cc1-c1cccc2c1OC(F)(F)O2`, the Potency in experiment [1] is 12.2 µM (active); in experiment [2], 48.6 µM (active); in [4], 27.3 µM (active); in experiment [10], 5.64 µM (active); in [11] it was 20 µM (active); in [14], 1.59 µM (active). Besides, the Potency entry in experiment [3], in [5], in experiment [7], in experiment [8], in [12] and in experiment [13] was “inactive” in each case.

Turning to `ClC1=C(Cl)[C@]2(Cl)[C@@H]3[C@H]4C[C@H]([C@@H]5O[C@H]45)[C@@H]3[C@@]1(Cl)C2(Cl)Cl`, the Potency entry in experiment [1], in experiment [3], in experiment [15], in experiment [17], in [5] and in [6] was “inactive” in each case. Further, the Potency entry in experiment [7], in experiment [8], in [9] and in [12] was “inactive” each time. Also, the Potency in [4] is 5.44 µM (active); in experiment [10], 63.3 µM (active).

As for `CCCCc1ccccc1`, the Potency result in experiment [1], in experiment [3], in experiment [15], in experiment [4], in experiment [5] and in experiment [6] was “inactive” throughout. For the same compound, the Potency result in experiment [7], in experiment [8], in experiment [9], in [10], in experiment [11] and in experiment [14] was “inactive” throughout. For the same compound, the Potency result in [12] and in [13] was “inactive” throughout.

Consider `S=C=NCCc1ccccc1`, for which the Potency entry in experiment [1], in experiment [3], in [15], in experiment [5], in experiment [6] and in experiment [7] was “inactive” each time. For the same compound, the Potency entry in [8] was “inactive”. Besides, the Potency in [4] is 54.6 µM (active); in [9], 11.3 µM (active); in experiment [10] it was 20.1 µM (active); in [11] it was 17.9 µM (active); in experiment [14], 10.1 µM (active); in [12], 15.5 µM (active). In addition, in [13], the Potency was 20.1 µM (active).

On to `CCOP(=S)(NC(C)C)Oc1ccccc1C(=O)OC(C)C` (stereo not given), for which the Potency result in [1], in experiment [3], in experiment [5], in experiment [6], in [7] and in experiment [8] was “inactive” each time. In experiment [12], the Potency result was “inactive”. Besides, the Potency in experiment [2] is 61.1 µM (active); in experiment [4] it was 3.06 µM (active); in experiment [10], 0.2 µM (active); in experiment [11], 1.42 µM (active); in [14] it was 8.94 µM (active); in [13], 0.71 µM (active).
